Reference: PubChem BioAssay (Tox21)
Records with an inconclusive call do not appear. The source made the active and inactive calls. Calls follow the shape of the full dose curve.

Test: qHTS assay to identify small molecule agonists of the NFkB signaling pathway - cell viability counter screen (AID 1159515); also: nearly all actives have a fitted effect of over 55% in size
Conditions: NFkB-bla ME-180 viability, CellTiter-Glo luminescence, 5 h; series mostly up to 61 µM
Procedure, shortened: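 Counter screen run alongside the NFkB-bla agonist assay: ME-180 reporter cells exposed to compounds for 5 hr, then lysed with CellTiter-Glo in the same wells. Luminescence, read after 30 min, reflects viable cells.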

Row | SMILES | outcome
1 | Cc1ccc(NC=O)c(C)c1 | inactive
2 | CC(CN=Cc1ccccc1O)N=Cc1ccccc1O (centres undefined) | inactive
3 | CCC(C)CCCC(C)(C)O (centres undefined) | inactive
4 | CO[C@@H]1[C@@H](O[C@@H]2O[C@H](C)[C@@H](O[C@H]3C[C@@](C)(O)[C@@H](O)[C@H](C)O3)[C@H](N(C)C)[C@H]2O)[C@@H](CC=O)C[C@@H](C)[C@@H](O[C@@H]2CC[C@H](N(C)C)[C@@H](C)O2)/C=C/C=C/C[C@@H](C)OC(=O)C[C@H]1OC(C)=O | inactive
5 | CC(=O)Nc1ccccc1O | inactive
6 | CCCCOC(=O)C(C)Oc1ccc(Oc2ccc(C(F)(F)F)cn2)cc1 (centres undefined) | inactive
7 | C=CC(O)CCCCC (centres undefined) | inactive
8 | CC(=O)OCC(=O)[C@@]1(O)CC[C@H]2[C@@H]3CCC4=CC(=O)C=C[C@]4(C)[C@@]3(F)[C@@H](O)C[C@@]21C | inactive
9 | O=C(O)CNc1ccccc1 | inactive
10 | O=C(Nc1ccccc1)c1cc([N+](=O)[O-])ccc1Cl | inactive
11 | C=CC(C)CCC=C(C)C (centres undefined) | inactive
12 | CC1=C(C)C(=O)C(CCCCC#CCCCC#CCO)=C(C)C1=O | inactive
13 | CCCCCCCCC(=O)OCC(C)OC(=O)CCCCCCCC (centres undefined) | inactive
14 | Cc1cc(C)n(CO)n1 | inactive
15 | OCCCO | inactive
16 | CCCCOC(=O)CC#N | inactive
17 | CCN(CCCCOC(=O)c1ccc(OC)c(OC)c1)C(C)Cc1ccc(OC)cc1 (centres undefined) | inactive
18 | C[C@H](CN1CCCC1)C(=O)c1ccc(C(F)(F)F)cc1 | inactive
19 | CC(C)Oc1ccccc1O | inactive
20 | FC1(F)C(F)(F)C(F)(F)C2(F)C(F)(C1(F)F)C(F)(F)C(F)(F)C1(F)C(F)(F)C(F)(F)C(F)(F)C(F)(F)C12F (centres undefined) | inactive

Row | SMILES | outcome
21 | CCCCCCCCCCCCSC#N | inactive
22 | CNc1ccccc1 | inactive
23 | CC(C)(C(=O)O)c1ccc(C(O)CCCN2CCC(C(O)(c3ccccc3)c3ccccc3)CC2)cc1 (centres undefined) | inactive
24 | CCCCC(CC)COCCC#N (centres undefined) | inactive
25 | O=C1OC(=O)C2CC=CCC12 (centres undefined) | inactive
26 | C=CCCC | inactive
27 | C=C(C)C(=O)OCCCCCCCCCCOC(=O)C(=C)C | inactive
28 | CC(O)CN (centres undefined) | inactive
29 | COC(=O)C(C)(C)C | inactive
30 | Nc1cccc2c(=O)[nH][nH]c(=O)c12 | inactive
31 | Cc1cc(N)n(-c2ccccc2)n1 | inactive
32 | CC[C@H](NC(C)C)[C@H](O)c1ccc(O)c2[nH]c(=O)ccc12 | inactive
33 | CC(O)C(C)O (centres undefined) | inactive
34 | NC(=O)c1ccccc1C(N)=O | inactive
35 | O=Cc1ccc(Cl)c([N+](=O)[O-])c1 | inactive
36 | O=C(OCCOCCOCCOC(=O)c1ccccc1)c1ccccc1 | inactive
37 | CCCN(C1CCN(C(=O)C2CCNCC2)CC1)[C@@H]1CCc2ccc(OC)cc2C1 | inactive
38 | CC1(C)CC(=O)CC(C)(C)N1 | inactive
39 | CO[C@@H]1COCC[C@@H]1N[C@@H]1CC[C@@](C(=O)N2CCc3ncc(C(F)(F)F)cc3C2)(C(C)C)C1 | inactive
